Screening results deposited in PubChem BioAssay by SRMLSC.
Sampled rows, rich in hits. Any-hit rate of the full collection: about 6.5%.
Spn DPM-DC inh: S. pneumoniae DPM-DC inhibitors, primary screen, biochemical, PK/LDH-coupled NADH fluorescence; purified DPM-DC; actives 0.49% (n = 65,000); diphosphomevalonate decarboxylase (Streptococcus pneumoniae D39); calls only at 10 µM;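 active means the 320 compounds with the highest percent inhibition in the single-dose primary screen, excluding strongly autofluorescent ones, cut at about 32% in these data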;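 further: kinetic rate of NADH fluorescence loss reporting ADP formed by the decarboxylase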
Autofluor 339: intrinsic fluorescence of library compounds, ex339/em460 – biochemical, MLSMR library, data from DPM-DC assay, artefact control, profiling panel; actives 5.5% (n = 65,000); compound autofluorescence, ex339/em460 nm, NADH buffer; active compounds read high; 1 = no-compound wells, NADH background; fluorescence fold increase at 10 µM;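 active means at 10 µM, mean starting fluorescence two-fold or more over control wells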;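 further: signal is the first read of a kinetic run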
PMK inhibit: S. pneumoniae PMK inhibitors, primary screen, biochemical, mevalonate pathway, pilot trial included; inhibition, % at 10 µM; actives 0.49% (n = 65,000); phosphomevalonate kinase (Streptococcus pneumoniae D39); purified PMK, PK/LDH-coupled NADH absorbance 340 nm;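 active means top-ranked compounds by inhibition in the single 10 µM screen, taking a fixed number of the strongest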;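 further: 0% = full reaction with DMSO carrier and 100% = background rate without enzyme reaction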
MK inhibit: S. pneumoniae MK inhibitors, primary screen, biochemical, PK/LDH-coupled NADH absorbance; mevalonate kinase [Streptococcus pneumoniae D39]; actives 0.48% (n = 65,000); purified MK, PK/LDH-coupled NADH absorbance 340 nm; inhibition, % at 10 µM;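 active means ranked among the strongest by inhibition in the single 10 µM screen, a fixed top-ranked set picked for dose follow-up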
Abs 340nm: compound light absorbance at 340 nm, profiling panel, artefact control, biochemical, MLSMR library, data from PS, PMK, MK assays; compound absorbance at 340 nm, fold over control; fold change at 10 µM; 65,000 tested, under 10 active; AID 708, 2007;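 active means at 10 µM dose, initial 340 nm absorbance at least 2 fold that of control wells; inactive means change under 2 fold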;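 further: initial absorbance extrapolated from kinetic A340 decline of NADH oxidation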
NADH enzymes: inhibitors of PK/LDH coupling enzymes, profiling panel, artefact control, biochemical, MLSMR library | coupled PK/LDH NADH assays, four targets | IC50, µM (highest dose often 10 µM), for inactives: at the top dose inhibition | actives 0.02% (n = 65,000);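 active means single-dose screening hits from any of four coupled enzyme assays that gave an IC50 when retested across doses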;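 further: the DPM-DC format reads NADH fluorescence rather than 340 nm absorbance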
The depositor's hits bear a star; i = inactive; / = no result given; + = active, no number.

SMILES | Spn DPM-DC inh | Autofluor 339 | PMK inhibit | MK inhibit | Abs 340nm | NADH enzymes
COc1ccc(-n2nc3c(c2NC(=O)c2cc4ccccc4oc2=O)CS(=O)(=O)C3)cc1 | i | 1 | 19 | 3 | 1.1 | 7%
CCOC(=O)CSC1=Nc2ccccc2C2=NC(CC(=O)NCc3ccccc3)C(=O)N12 (configuration not stated) | i | 3* | 9 | 9 | 1 | 10%
COc1ccc2cc3cc(C(=O)NCCCN4CCOCC4)oc3nc2c1 | / | 5.1* | 4 | 0 | 1.1 | 2%
c1ccc2c(c1)NC1(CCCC1)n1c-2nc2ccccc21 | / | 5* | 10 | 0 | 1.1 | 5%
CS(=O)(=O)N1CCCC(C(=O)NCCc2ccc(Cl)cc2)C1 (configuration not stated) | i | 0.86 | 26* | 0 | 0.96 | 14%
O=c1c2cc(N3CCOCC3)ccc2[nH]c(=S)n1Cc1ccco1 | i | 3.5* | 10 | 7 | 1.1 | 16%
O=c1c2cc(N3CCOCC3)ccc2[nH]c(=S)n1CC1CCCO1 (configuration not stated) | i | 4* | 18 | 13 | 1.1 | 19%
COc1cc(NC(=O)c2ccco2)c(OC)cc1NC(=O)CCC(=O)Nc1cc(C)cc(C)c1 | i | 1.1 | 5 | 0 | 1 | 4%
CCOC(=O)c1c(C)n(C)c2ccc(O)c(CN3CCN(C)CC3)c12 | i | 1.1 | 5 | 6 | 1 | 4%
Cc1cc2n(n1)C(c1ccc(O)cc1)Nc1ccccc1-2 (configuration not stated) | i | 2.9* | 8 | 0 | 1 | 9%
COc1ccc(OCCn2c(=N)n(CCO)c3ccccc32)cc1 | i | 1.1 | 3 | 4 | 1 | 4%
CCCCn1c(N(CCOC(C)=O)C(C)=O)nc2ccccc21 | i | 1 | 7 | 0 | 1 | 3%
Cc1cc2cc(CN(C(=O)C3CC3)C3CCCC3)c3nnnn3c2cc1C | i | 1 | 19 | 0 | 1 | 6%
COc1ccc(-c2nc(C#N)c(N3CCN(c4ccccc4)CC3)o2)cc1 | i | 1.4 | 6 | 10 | 0.99 | 6%
CC(C)C(C(=O)NCC1CCCO1)N(Cc1ccco1)C(=O)CNS(=O)(=O)c1ccc(F)cc1 (configuration not stated) | i | 1 | 27* | 6 | 1 | 11%
CCc1nnc(NC=C2C(=O)OC(C)(C)OC2=O)s1 | i | 1.1 | 15 | 4 | 1.1 | 7%
O=C(Nc1ccc(S(=O)(=O)N2CCCCCC2)cc1)C1CCCO1 (configuration not stated) | i | 1.1 | 1 | 11 | 1 | 5%
Cc1noc(C)c1C(=O)NCCCN1CCCC1=O | i | 1.1 | 0 | 4 | 1 | 1%
CC(C)COC(=O)NCC12C=CC(O1)C1C(=O)N(c3ccc(Cl)cc3)C(=O)C12 (configuration not stated) | i | 1 | 25* | 0 | 1 | 4%
COc1ccc2cc3cc(C(=O)NCCN4CCN(c5ccccc5F)CC4)oc3nc2c1 | / | 5.1* | 14 | 3 | 1.1 | 9%
COc1ccc2[nH]c(=O)c(CN(CCCN(C)C)C(=O)Nc3ccccc3)cc2c1 | i | 2.7* | 11 | 8 | 1.1 | 13%
CC1CCC(N2CCN(S(C)(=O)=O)CC2)CC1 (configuration not stated) | i | 1.1 | 10 | 29 | 1 | 13%
CCOC(=O)c1cc2c(=O)n(C)c3ccccc3c2s1 | + | 2.8* | 14 | 6 | 1 | 21%
Cc1nc2sc3c(NCc4ccco4)ncnc3c2c2c1COC(C)(C)C2 | i | 1.4 | 9 | 1 | 1.1 | 3%
CCCN(CCC)S(=O)(=O)c1ccc(C(=O)Nc2nnc(-c3cc(OC)cc(OC)c3)o2)cc1 | i | 1.9 | 8 | 1 | 1 | 6%
CCOC(=O)C1CCN(C(=O)Nc2ccc3nc(-c4ccco4)c(-c4ccco4)nc3c2)CC1 | i | 1.7 | 0 | 20 | 1.1 | 15%
Cc1onc(-c2ccccc2)c1C(=O)Nc1nnc(-c2ccncc2)s1 | / | 3.8* | 10 | 6 | 1.2 | 8%
COc1ccc(-c2cn3c(C)c(C(=O)Nc4cc(NC(C)=O)ccc4OC)sc3n2)cc1 | / | 3.4* | 17 | 2 | 1 | 4%
Cc1cccc(N(C)S(=O)(=O)c2ccc3[nH]cc(C(=O)N4CCOCC4)c(=O)c3c2)c1 | i | 2* | 0 | 5 | 1.1 | 6%
